In the library only some 1.7% were active in any assay of this set; here they are far more common.
p97 inhibitor: human p97 ATPase inhibition. P55072. hit rate 0.42% among 220,000. inhibition, % at 8 µM. AID 1481. recombinant p97 ATPase, Kinase-Glo ATP luminescence, 3 h; in the data active = inhibition above about 15%;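 note: 0% = DMSO vehicle and 100% = wells lacking enzyme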
LYPLA2 counter: LYPLA2 (human) inhibition in PME1 counter-screen. AID 2177. O95372. recombinant LYPLA2, FP-Rh probe fluorescence polarization. hit rate 0.38% among 320,000. inhibition, % at 5.9 µM;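 active = inhibition above the screen-wide mean plus 3 SD, limit set per campaign, cut at about 26% in these data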;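 note: 0% = LYPLA2 with DMSO and 100% = wells lacking LYPLA2 enzyme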
Target sequence (O95372 whole entry, looked up): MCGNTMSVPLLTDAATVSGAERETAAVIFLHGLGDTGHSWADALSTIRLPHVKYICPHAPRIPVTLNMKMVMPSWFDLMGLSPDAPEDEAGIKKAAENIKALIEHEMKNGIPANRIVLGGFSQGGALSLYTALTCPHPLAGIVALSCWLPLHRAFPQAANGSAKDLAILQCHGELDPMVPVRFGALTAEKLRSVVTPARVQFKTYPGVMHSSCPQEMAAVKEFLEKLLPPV
PREPL inhibitor: human PREPL enzyme inhibition | Q4J6C6 | recombinant PREPL, fluorescence polarization activity-based probe | inhibition, % at 5.96 µM | hit rate 0.68% among 320,000 | AID 2751; in the data active = inhibition above about 43%;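 note: 0% = enzyme with DMSO and 100% = wells lacking enzyme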
LYPLA1 counter: counter-screen for PME1 inhibitors: inhibitors of human LYPLA1; O75608; recombinant LYPLA1, FP-Rh probe fluorescence polarization; inhibition, % at 5.9 µM; hit rate 0.16% among 320,000; AID 2174;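 active = inhibition above the mean of all tested compounds plus 3 SD, set per campaign, cut at about 14% in these data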;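 note: inhibitors block serine hydrolase probe labeling of LYPLA1 so polarization falls; 0% = enzyme with DMSO and 100% = wells lacking LYPLA1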
Target sequence (O75608 whole entry, looked up): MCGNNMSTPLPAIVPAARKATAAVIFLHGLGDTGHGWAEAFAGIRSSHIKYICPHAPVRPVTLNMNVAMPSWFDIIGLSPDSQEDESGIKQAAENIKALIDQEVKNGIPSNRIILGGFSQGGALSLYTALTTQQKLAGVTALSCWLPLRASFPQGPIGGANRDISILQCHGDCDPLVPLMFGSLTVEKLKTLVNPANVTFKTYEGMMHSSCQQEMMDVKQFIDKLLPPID
Hck-Nef inh: inhibitors of human Hck kinase activated by Nef. P08631. Recombinant Hck-YEEI plus Nef, Z-Lyte FRET kinase assay. inhibition, % at 20 µM. hit rate 0.68% among 220,000. AID 463187;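 active = Hck-Nef kinase inhibition above about 50%, limit read from the data; inactive = inhibition below that limit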;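 note: 0% = DMSO with Hck plus Nef and 100% = Hck alone without Nef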
Rin1-Abl PPI inh: blocks binding of human Rin1 to Abl; inhibition, % at 7.35 µM; hit rate 0.4% among 360,000; AID 588664; P00519+Q13671; TR-FRET Rin1/Abl binding, biochemical; in the data active = inhibition above about 5%, passing the limit was not always enough
Rin1-Abl confirm: Rin1-Abl interaction inhibition confirmation; inhibition, % at 7.35 µM; AID 602124; shares compounds with Rin1-Abl PPI inh; hit rate 49% among 1,300; TR-FRET Rin1-Abl binding, purified proteins
GFP quencher: counter-screen for Rin1-Abl inhibitors: GFP fluorescence quenchers. shares compounds with Rin1-Abl PPI inh. inhibitors/quenchers counterscreen. inhibition, % at 6.75 µM. hit rate 8.5% among 1,300. AID 602125;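 note: ABL1-eGFP fusion protein alone without its partner RIN1-SBP; 0% = protein with vehicle and 100% = wells lacking protein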
GFP quench DR: counter-screen for Rin1-Abl inhibitors: GFP quenchers, dose response; shares compounds with Rin1-Abl PPI inh; GFP fluorescence interference/quenching counterscreen; IC50, µM; 230 tested, under 10 active; AID 602182; call rule not given here;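 note: ABL1-eGFP fusion protein alone without its RIN1 binding partner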
Starred values were filed as active, the others as inactive; x = no result shown. Cut-off read from the data, not from the text of the source, unless noted: active = inhibition above about 6.5%; inactive = the rest.

SMILES	p97 inhibitor	LYPLA2 counter	PREPL inhibitor	LYPLA1 counter	Hck-Nef inh	Rin1-Abl PPI inh	Rin1-Abl confirm	GFP quencher	others
COc1cc(NC(=S)Nc2ncccc2C)cc(OC)c1OC	1	-5	0	-6	-1	-1	x	x
Cc1nc2nc(C)c(NS(=O)(=O)c3ccc(CC(C)C)cc3)c(=O)n2[nH]1	x	-5	18	1	x	2	x	x
CC1Cc2ccccc2N1C(=O)COC(=O)/C=C/c1cccc(F)c1 (stereo not given)	x	-2	16	-3	x	12*	-2	-1
O=C(CSc1nc(O)cc(=O)[nH]1)Nc1ccc2c(c1)CCC2	2	-13	-1	-8	7	7	x	x
CCN1C(=O)C(=O)N(CC(=O)Nc2ccccc2OC(F)F)C1=O	x	1	6	0	x	1	x	x
CCCCNC(=O)Cn1c(=O)c2c(ncn2CCC(C)C)n(Cc2ccccc2)c1=O	x	5	24	2	x	20*	-1	0
OC[C@@H]1CN(Cc2ccc(Cl)cc2)C[C@H](n2cnc3c(NC4CCC4)ncnc32)O1	x	x	x	x	x	12*	9.4*	-1
Cc1c(N=NC2=C(O)CC(C)(C)CC2=O)c(=O)n(-c2ccccc2)n1C	0	2	-1	-2	23	10*	2	3
CCn1ccc(C(=O)N2CCN(c3ncccn3)CC2)n1	x	-8	8	-2	x	7.3*	6.3*	-1
COc1ccc(Cc2nc3ccc(C(=O)NC4CCOC4)cc3o2)cc1 (stereo not given)	x	-3	14	-1	x	4	x	x
N/C(=N\NC(=O)c1ccc(F)cc1)c1cc2ccccc2oc1=O	6	3	2	1	-10	3	x	x
CCCNC(=O)c1cc(C2CCCCN2C(=O)c2ccc3c(c2)CCO3)on1 (stereo not given)	x	x	x	x	x	15*	-3	1
CC(=O)N1CCc2cc(S(=O)(=O)NC(Cc3ccccc3)C(=O)O)ccc21 (stereo not given)	x	3	0	4	x	4	x	x
CC(C)=CCc1c(O)ccc2c1OC(c1ccc(O)c(O)c1)CC2=O (stereo not given)	13	-5	6	-5	19	2	x	x
CCOC(=O)c1ccc(NC(=O)COc2ccccc2CNC2CCCC2)cc1	2	-4	1	1	-15	31*	34*	0	GFP quench DR=>68
O=C(CCC(F)(F)F)N1CCCC(N2CCN(c3cccc(Cl)c3)CC2)C1 (stereo not given)	x	30*	4	-1	x	0	x	x
CCCCC[C@@H]1C=C(C(=O)O)[C@H](c2ccc(Cl)cc2)N1S(=O)(=O)c1ccc(C)cc1	x	x	16	x	x	8.2*	-3	0
Cc1cc(/C=C2\NC(=S)NC2=O)c(C)n1-c1cccnc1	-4	0	7	-4	29	-3	x	x
CCC[C@@H](CN1CCC[C@H]1CN1C(N)=NC[C@@H]1Cc1ccccc1)N1C[C@@H](Cc2ccccc2)N(CCCC2CCCC2)C1=N	x	x	42	x	x	0	x	x
COC(=O)C=CC(=NNc1ccccc1)c1ccccc1	x	x	x	x	x	9.1*	-2	-1
CCN(c1ccccc1)S(=O)(=O)c1ccc(C(=O)N2CCN(c3ccccc3)CC2)cc1	x	x	29	x	x	1	x	x
CC1CC2CCCC(O)=C2C(=O)O1 (stereo not given)	x	x	x	x	x	-4	x	x
COc1cccc(-c2ccc3c(c2)O[C@@H](CN(C)Cc2cncnc2)[C@@H](C)CN([C@H](C)CO)S3(=O)=O)c1	x	x	x	x	x	2	x	x
Cc1cc(Br)ccc1NC(=O)CSc1nnc(CN2CCOCC2)n1C	x	19	10	0	x	10*	6	1
COc1cc(O)c(C(C)=O)c(CC(=O)O)c1	x	5	4	4	35	20*	25*	5	GFP quench DR=>67
SMILES	p97 inhibitor	LYPLA2 counter	PREPL inhibitor	LYPLA1 counter	Hck-Nef inh	Rin1-Abl PPI inh	Rin1-Abl confirm	GFP quencher	others
O=C1CC(c2ccc(O)c(O)c2)Oc2c1ccc(O)c2O (stereo not given)	x	-12	40	-6	44	49*	46*	25*
OC[C@@H]1CN(Cc2ccc(-c3ccccc3)cc2)C[C@H](n2cnc3c(NC4CC4)ncnc32)O1	x	x	x	x	x	26*	21*	-1	GFP quench DR=>68
COc1cccc(CN(C)C(=O)c2cc(S(=O)(=O)N3CCCC3)ccc2C)c1OC	x	x	6	x	x	8.9*	4	-1
CNc1ncnc2c1ncn2[C@H]1CN(Cc2ccc(-c3ccccc3)cc2)C[C@@H](CO)O1	x	x	x	x	x	9.7*	13*	-2
Brc1ccc(N=NNc2ccccc2)cc1	x	1	3	-3	x	5.8*	-2	-1
CC(=O)c1ccc(OCc2cc(C(=O)N3CCC[C@H]3CO)no2)cc1	x	2	5	-3	x	11*	10*	-1
Cc1ccc(CNC(=O)Cc2ccc(NC3=NC4CS(=O)(=O)CC4S3)cc2)cc1 (stereo not given)	x	7	4	0	x	10*	6	1
Cc1c(C(=O)NN)nn(-c2ccc(Cl)cc2)c(=O)c1C#N	4	-2	41	-4	17	-1	x	x
CCOC(CCn1c(SCC(=O)Nc2cc(C)on2)nc2ccccc2c1=O)OCC	0	1	-3	-2	20	9.4*	-2	1
O=C(Nc1ccc(Br)cc1)NC1CCCCCCC1	x	-13	10	-9	x	-2	x	x
Cc1ccc(Cl)cc1N1C(=O)CC(C)(C)CC1=O	x	4	-2	1	x	7.2*	-3	1
CCOc1ccc(C(=O)Nc2nnc(C(C)C)s2)cc1OCC	1	-3	-2	0	1	7.8*	-3	0
Cn1c(=O)c2c(nc(N3CCC(C(N)=O)CC3)n2CCSc2nc3ccccc3s2)n(C)c1=O	x	4	11	-2	x	9.7*	7.0*	0
COc1ccc(C)cc1S(=O)(=O)n1nc(C)cc1C	2	5	1	2	23	8.4*	-3	2
COc1cc(/C=C2\SC(=S)N(CC(=O)O)C2=O)ccc1OS(=O)(=O)c1ccc(C)cc1	x	0	11	2	x	-1	x	x
Cc1ccc(-n2cccc2C(=O)NS(=O)(=O)c2ccc(C)cc2)cc1	0	9	2	6	20	0	x	x
CC(=O)C[C@@H](O)CC(=O)[C@H]1OC(=O)[C@H](C)CCCCc2ccccc21	x	x	11	x	x	2	x	x
COc1ccc(C(C)C)cc1S(=O)(=O)n1cnc(C)c1	-1	1	2	1	2	8.0*	-3	0

Screening results as filed in PubChem.
